Measurements reported in the supplement of paper PMC4840960.
A number with no mark means an inactive call.

System: E18 rat cortical neuron-glia co-culture
Test: myelination (MBP fiber length per Olig2+ nucleus), % of 1 µM DAPT response (DMSO = 0) (% of DAPT); higher = more myelination, active = 50 or more
Settings: 1 µM; treatment time: 8 days (DIV5-DIV13)
How it was run: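 Library compounds at 1 or 5 µM in myelination medium were applied from DIV5 to DIV13 to papain-dissociated E18 rat cortical co-cultures seeded at 20,000 cells/well on poly-d-lysine/laminin 96-well plates. Fixed cells (4 % paraformaldehyde) were immunostained for MBP and Olig2 with DAPI, and four 10X fields were analysed in each duplicate well. Continuous straight MBP fiber length per Olig2+ nucleus was set to 0 for 0.1 % DMSO and to 100 for a 1 µM positive control.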

Row | Compound | myelination
1 | Nc1nc(=O)[nH]cc1F [Flucytosine] | -9.17
2 | COc1ccc(CCN(C)CCCC(C#N)(c2ccc(OC)c(OC)c2)C(C)C)cc1OC (configuration not stated) [Verapamil] | -27.2
3 | CC(C)n1c(/C=C/C(O)CC(O)CC(=O)O)c(-c2ccc(F)cc2)c2ccccc21 (configuration not stated) [Fluvastatin] | -15.7
4 | Cc1cnc(C(=O)NCCc2ccc(S(=O)(=O)NC(=O)NC3CCCCC3)cc2)cn1 [Glipizide] | 2.75
5 | CC(C)OC(=O)C(C)(C)Oc1ccc(C(=O)c2ccc(Cl)cc2)cc1 [Fenofibrate] | -0.815
6 | CCn1cc(C(=O)O)c(=O)c2ccc(C)nc21 [Nalidixic Acid] | -2.25
7 | CCN(CC)CC(=O)Nc1c(C)cccc1C [Lidocaine] | -26.3
8 | CC(C)C(=O)Nc1ccc([N+](=O)[O-])c(C(F)(F)F)c1 [Flutamide] | -7.82

Same assay, conditions: 5 µM; treatment time: 8 days (DIV5-DIV13)

Row | Compound | myelination
9 | CO[C@H]1/C=C/O[C@@]2(C)Oc3c(C)c(O)c4c(O)c(c(/C=N/N5CCN(C)CC5)c(O)c4c3C2=O)NC(=O)/C(C)=C\C=C\[C@H](C)[C@H](O)[C@@H](C)[C@@H](O)[C@@H](C)[C@H](OC(C)=O)[C@@H]1C [Rifampicin] | -2.96
10 | COc1ccc2cc(CCC(C)=O)ccc2c1 [Nabumetone] | 6.9
11 | Nc1ncnc2c1ncn2[C@@H]1O[C@H](CO)[C@@H](O)[C@H]1O [Adenosine] | -4.36
12 | Cc1noc(NS(=O)(=O)c2ccc(N)cc2)c1C [Sulfisoxazole] | -6.9
13 | CC(=O)OCC(=O)[C@@]1(O)CC[C@H]2[C@@H]3CCC4=CC(=O)CC[C@]4(C)[C@H]3C(=O)C[C@@]21C [Cortisone acetate] | -20.1
14 | COc1cc(CNC(=O)CCCC/C=C\C(C)C)ccc1O [Zucapsaicin] | 98.2 (active)
15 | CN1CCN2c3ncccc3Cc3ccccc3C2C1 (configuration not stated) [Mirtazapine] | -4.21
16 | COCCOC(=O)C1=C(C)NC(C)=C(C(=O)OC(C)C)C1c1cccc([N+](=O)[O-])c1 (configuration not stated) [Nimodipine] | -24.9
17 | CN1CCN(c2c(F)cc3c(=O)c(C(=O)O)cn4c3c2SCC4)CC1 [Rufloxacin] | -35.3
18 | CC1(C)S[C@@H]2[C@H](NC(=O)[C@H](N)c3ccccc3)C(=O)N2[C@H]1C(=O)O [Ampicillin] | -18.9
19 | C=C1/C(=C\C=C2/CCC[C@]3(C)[C@@H]([C@H](C)CCCC(C)(C)O)CC[C@@H]23)C[C@@H](O)C[C@@H]1O [Calcitriol] | 6.28
20 | CN(C)CCOC(C)(c1ccccc1)c1ccccn1 (configuration not stated) [Doxylamine] | -5.08
21 | CNCC[C@H](Oc1cccc2ccccc12)c1cccs1 [Duloxetine] | -33.2
22 | COc1cc(N)c(Cl)cc1C(=O)NC1CCN(CCCOc2ccc(F)cc2)CC1OC (configuration not stated) [Cisapride] | -10.2
23 | CCN(CC)CCNC(=O)c1cc(Cl)c(N)cc1OC [Metoclopramide] | -2.72
24 | CCC(C)(C)C(=O)O[C@H]1C[C@@H](C)C=C2C=C[C@H](C)[C@H](CC[C@@H]3C[C@@H](O)CC(=O)O3)[C@H]21 [Simvastatin] | 30
25 | C[C@]12CCC(=O)C=C1CC[C@@H]1[C@@H]2[C@@H](O)C[C@@]2(C)[C@H]1CC[C@]2(O)C(=O)CO [Hydrocortisone] | -10.2
26 | CCN(CC)CCNC(=O)c1ccc(N)cc1 [Procainamide] | 4.78
27 | Nc1ccn([C@H]2CC[C@@H](CO)O2)c(=O)n1 [Zalcitabine] | -7.3
28 | CC(=O)OCC(=O)NCCCOc1cccc(CN2CCCCC2)c1 [Roxatidine acetate] | -14.2
29 | C[C@H]1C[C@H]2[C@@H]3CCC4=CC(=O)C=C[C@]4(C)[C@@]3(F)[C@@H](O)C[C@]2(C)[C@@]1(O)C(=O)CCl [Clobetasol] | -9.01
30 | CN(C)CCCN1c2ccccc2CCc2ccccc21 [Imipramine] | -6.74
31 | CCOC(=O)[C@H](CCc1ccccc1)N[C@@H](C)C(=O)N1Cc2ccccc2C[C@H]1C(=O)O [Quinapril] | -6.78
32 | O=C(CCCN1CC=C(n2c(=O)[nH]c3ccccc32)CC1)c1ccc(F)cc1 [Droperidol] | -16.6
